GLD-1 TGE inh: GLD-1-TGE RNA interaction inhibition (C. elegans) | purified GLD-1 + fluorescein TGE RNA, fluorescence polarization | hit rate 0.44% among 320,000 | Q17339 | AID 2280 | inhibition, % at 5.96 µM;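 active means percent inhibition above a per-plate cutoff, the plate mean of test compounds plus 3 SD, cut at about 30% in these data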;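 further: 0% = DMSO wells with GLD-1 and probe and 100% = wells lacking GLD-1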
Bcl-xL primary: Bcl-xL (human) inhibition; Q07817; GST-Bcl-xL / FITC-Bim BH3 peptide fluorescence polarization; inhibition, % at 10.9 µM; hit rate 0.7% among 320,000; AID 2129;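 active means inhibition above the mean of all tested compounds plus 3 SD, cutoff set per campaign, cut at about 30% in these data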;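 further: 0% = DMSO wells and 100% = unlabeled Bim-BH3 peptide competitor; inhibitors lower millipolarization by displacing the labeled peptide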
Target sequence (Q07817 whole entry, looked up): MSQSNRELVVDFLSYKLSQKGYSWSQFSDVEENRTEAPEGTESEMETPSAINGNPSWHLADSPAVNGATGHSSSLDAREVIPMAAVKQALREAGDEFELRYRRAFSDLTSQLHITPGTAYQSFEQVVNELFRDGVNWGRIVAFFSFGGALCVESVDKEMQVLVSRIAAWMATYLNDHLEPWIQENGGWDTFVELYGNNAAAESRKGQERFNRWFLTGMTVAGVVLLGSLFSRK
eLon inh: E. coli protease La inhibition. purified E. coli Lon protease, fluorescence polarization. inhibition, % at 7.94 µM. hit rate 0.42% among 360,000. AID 602123; in the data active means inhibition above about 13%, passing the limit was not always enough;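 further: 0% = enzyme with probe and DMSO and 100% = no enzyme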
MEX-5 binding: C. elegans MEX-5 TCR-2 RNA binding activity; MEX-5/FITC-TCR2 RNA binding, fluorescence polarization; active compounds read low; hit rate 0.38% among 300,000; AID 1832; Q9XUB2; activity score (negative = inhibition of binding), % at 10 µM;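 active means inhibition past about -25% in most replicates, and total fluorescence under double the plate's negative control median, limit read from the data; inconclusive means replicates evenly split on the limit, or fluorescence at least double controls; inactive means too little inhibition in most replicates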;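 further: 0% = DMSO and -100% = 5 µM competing unlabeled TCR2 RNA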
MCL1 BIM primary: MCL1-BIM-BH3 interaction inhibition (human). GST-MCL1 / FITC-Bim-BH3 fluorescence polarization. hit rate 0.68% among 320,000. Q07820. inhibition, % at 10.9 µM. AID 2057;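 active means inhibition above the mean inhibition of all tested compounds plus 3 SD, set per campaign, cut at about 40% in these data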;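 further: 0% = DMSO wells and 100% = unlabeled Bim-BH3 peptide control; higher means more loss of mP so more displacement of Bim peptide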
Target sequence (Q07820 whole entry, looked up): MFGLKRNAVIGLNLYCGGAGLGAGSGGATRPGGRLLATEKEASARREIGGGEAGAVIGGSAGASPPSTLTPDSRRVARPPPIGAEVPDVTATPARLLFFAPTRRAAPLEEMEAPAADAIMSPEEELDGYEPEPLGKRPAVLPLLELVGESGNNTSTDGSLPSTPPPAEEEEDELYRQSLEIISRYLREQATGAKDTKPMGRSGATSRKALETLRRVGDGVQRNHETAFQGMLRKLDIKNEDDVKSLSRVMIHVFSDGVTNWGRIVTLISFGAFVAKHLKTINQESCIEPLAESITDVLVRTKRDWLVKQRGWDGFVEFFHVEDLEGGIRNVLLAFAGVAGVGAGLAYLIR
BCLXL inh confirm: Bcl-xL (human) inhibition, MCL1 counter-screen confirmation; GST-Bcl-xL / FITC-Bim BH3 peptide FP binding; hit rate 54% among 1,700; inhibition, % at 10.9 µM; AID 2166; shares compounds with MCL1 BIM primary;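 active means inhibition above a cutoff equal to the mean inhibition of all tested compounds plus 3 SD, cut at about 30% in these data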;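 further: 0% = DMSO wells and 100% = unlabeled Bim BH3 control peptide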
MCL1 BIM confirm: confirmation of human MCL1 and BIM-BH3 interaction inhibitors; shares compounds with MCL1 BIM primary; GST-MCL1 / FITC-Bim-BH3 fluorescence polarization; inhibition, % at 10.9 µM; hit rate 61% among 1,700; AID 2168;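 active means inhibition above the average of all tested compounds plus 3 SD, cut at about 40% in these data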;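 further: 0% = DMSO wells and 100% = unlabeled Bim-BH3 control peptide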
Starred values were filed as active, the others as inactive; ? = inconclusive; . = not tested or not shown; + = active, no number. Shown are actives, neighbours in structure and some others; about 1.4% of the full set was active somewhere.

SMILES	GLD-1 TGE inh	Bcl-xL primary	eLon inh	MEX-5 binding	MCL1 BIM primary	BCLXL inh confirm	MCL1 BIM confirm
CC(=O)NN1C(=O)/C(=C\c2ccccc2)SC1=S	0	4	1	-1	5	.	.
O=c1c2c(ncn2C2CCCC2)n(Cc2ccccc2)c(=O)n1CCOc1ccc(Br)cc1	-3	-2	-8	3	53*	17	18
C=CCN1C(=O)C2(OCCCO2)c2ccccc21	1	3	2	1	-2	.	.
Cc1cccc(S(=O)(=O)C(C#N)c2nc3ccccc3nc2N2CC(C)OC(C)C2)c1 (configuration not stated)	22	10	2	?	14	.	.
C=CCn1c(SCC(=O)Nc2ccc3c(c2)CCC3)nc2ccccc2c1=O	2	-1	4	-1	+	6	15
N#Cc1ccccc1-c1ccccc1C(=O)N1CCCCC1	3	6	-11	-2	3	.	.
O=C(NCc1ccc(F)cc1)C1(c2cccs2)CCOCC1	-1	4	0	0	-2	.	.
Cc1cc(C(=O)O)ccc1-n1c(C)ccc1C	26	47*	.	-88*	98*	89*	141*
CSc1nc(NCCOCCO)c2sc3nc(-c4ccco4)c4c(c3c2n1)CCC4	-9	23	-3	1	69*	23	67*
O=C(Cc1ccc(S(=O)(=O)N2CCOCC2)s1)Nc1nc2c(s1)CCCC2	66*	80*	-1	-2	102*	32*	52*
O=C1/C(=C/c2ccc([N+](=O)[O-])cc2)Oc2cc(O)ccc21	.	.	-9	0	.	.	.
COc1ccc(CCNc2c(N)n(Cc3ccccc3)c(=O)[nH]c2=O)cc1OC	79*	71*	0	-19	96*	74*	85*
CCCS(=O)(=O)N1CCN(c2cc3c(cc2[N+](=O)[O-])n(C)c(=O)n3C)CC1	-1	4	2	-3	9	.	.
Cn1cc(CN2CCN(CC(C)(C)C)C(CCO)C2)c2ccccc21 (configuration not stated)	3	6	-3	0	0	.	.
N=C1/C(=C\c2ccc(SCc3ccco3)o2)C(=O)N=C2SC=NN12	21	51*	-75	-34*	63*	50*	68*
CCC(=O)N1c2ccc(S(=O)(=O)N3CCN(c4cc(C)ccc4C)CC3)cc2CC1C (configuration not stated)	4	1	-6	-1	-4	.	.
CCOC(=O)c1c(NC(=O)c2ccc(N3C(=O)[C@@H]4[C@H](C3=O)[C@H]3C=C[C@@H]4C3)cc2)sc2c1CC(C)CC2 (some centres not stated)	4	1	5	3	2	.	.
Cc1noc(C)c1CSCC(=O)N(C)CC(=O)Nc1ccc(Cl)cc1	6	-2	-2	2	-2	.	.
C=CCN1C(=O)C2(OCCO2)c2cc(C)ccc21	8	19	2	1	40*	4	1
CCC(CC)C(=O)Nc1cccc(/C(C)=N/NC(=O)c2ccccc2Cl)c1	-1	-4	0	2	-2	.	.
CCn1c(/C=C/c2cc[n+](C)cc2)nc2ccccc21	20	74*	11	-3	75*	65*	65*
CSc1ncccc1C(=O)N1CCCC(Nc2ccc(C)c(C)c2)C1 (configuration not stated)	.	.	0	2	.	.	.
CC(=O)Nc1ccc(S(=O)(=O)NCc2ccc(C)cc2)cc1	-7	-4	5	2	-4	.	.
CCOc1cc(C2NC(=O)NC(C)=C2C(=O)OCC2CCCCC2)ccc1O (configuration not stated)	9	-3	-4	1	0	.	.
O=C(COC(=O)c1ccc(O)cc1O)NC12CC3CC(CC(C3)C1)C2	100*	139*	0	.	158*	11	16
SMILES	GLD-1 TGE inh	Bcl-xL primary	eLon inh	MEX-5 binding	MCL1 BIM primary	BCLXL inh confirm	MCL1 BIM confirm
O=CN1CCN(c2c([N+](=O)[O-])c(=O)oc3ccccc23)CC1	4	4	-8	0	7	.	.
CCNC(=O)/C(C#N)=C/c1c(N(Cc2ccccc2)Cc2ccccc2)nc2ccccn2c1=O	-5	-2	-1	3	-4	.	.
CC(C)C1Nc2ccc(C(=O)O)cc2C2C=CCC21 (configuration not stated)	28	48*	-3	-54*	82*	36*	48*
COC(=O)c1c(C)[nH]c(C=O)c1-c1ccccc1	-9	4	-10	.	2	.	.
O=C(O)CN1C(=O)/C(=C\C(Br)=C\c2ccccc2)SC1=S	-1	25	-36	-5	43*	33*	47*
Oc1ccc(-c2cn3ccccc3n2)cc1	-1	-2	-1	-3	-3	.	.
COc1cc(Cl)ccc1OCc1cc(C(=O)N2CCCCCCC2)no1	-7	3	4	.	84*	5	8
Nc1c(C(=O)NC2CC2)sc2nc3c(c(-c4ccco4)c12)CC/C3=C/c1ccco1	85*	73*	25	.	115*	64*	96*
COCCCNC(=O)/C(C#N)=C/c1ccc(OCC(=O)O)c(OC)c1	7	16	-3	-10	57*	20	33
N#CC(C#N)=Cc1c[nH]c(=O)c(C#N)c1Nc1ccccc1	26	56*	2	-17	55*	46*	56*
Nc1c(NCc2ccccc2F)c(=O)[nH]c(=O)n1Cc1ccccc1	93*	86*	3	-8	97*	23	29
C=CCCCCCCCCC(=O)NNC1CC(=O)N(c2ccccc2)C1=O (configuration not stated)	-2	-3	2	0	-2	.	.
O=C1CCCC(O)=C1N=Nc1ccc(C(=O)O)cc1	-2	8	-2	-26*	41*	4	9
Cc1ccnc(Nc2nc(-c3ccc(O)c(O)c3)cs2)c1	15	29	11	-1	42*	36*	42*
Cc1ccc(-n2nc3c(=O)n(CC(=O)NCCCc4ccccc4)nc(C)c3c2C)cc1	-3	-2	2	-1	-6	.	.
Cc1ccc(-c2nn(-c3ccccc3)cc2/C=C2\SC(=S)N(CC(=O)O)C2=O)cc1	-4	8	-12	1	70*	16	10
CN(C)S(=O)(=O)Oc1cccc(C(=O)Nc2ccc([N+](=O)[O-])cc2)c1	5	-1	-5	-1	6	.	.
C[C@H](NS(=O)(=O)OCC(Cl)(Cl)Cl)C1CC1c1ccccc1 (some centres not stated)	10	5	-2	2	47*	15	61*
O=C1/C(=C/C=C/c2ccco2)SC(=S)N1NS(=O)(=O)c1ccccc1	-6	67*	17	.	83*	45*	73*
c1ccc2sc(NCC3CCCO3)nc2c1 (configuration not stated)	-5	1	3	0	4	.	.

Screening results as filed in PubChem BioAssay.
